This passage reports outcome and AC50 results from PubChem BioAssay (EPA / NIEHS).

In assay [1] the target is Retinoic acid receptor RXR-alpha (Homo sapiens) (UniProt P19793). Description: ATG_RXRa_TRANS: Attagene TRANS-FACTORIAL HepG2 Assay for human Retinoid X Receptor alpha (RXRa) (AID 2283012; active means hit-call score of the fitted dose curve at least 0.9, where 1 is the maximum). The gist of the method: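 Read-out: fluorescent reporter-transcript fragments quantified by capillary electrophoresis after RT-PCR. Transiently transfected HepG2 cells carrying GAL4-UAS reporters and NR-GAL4 chimeras were exposed to chemical for 24 h; activity scored as increase over DMSO.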
Retinoic acid receptor RXR-alpha (Homo sapiens), sequence (P19793 whole entry, looked up, the tested form may be a part): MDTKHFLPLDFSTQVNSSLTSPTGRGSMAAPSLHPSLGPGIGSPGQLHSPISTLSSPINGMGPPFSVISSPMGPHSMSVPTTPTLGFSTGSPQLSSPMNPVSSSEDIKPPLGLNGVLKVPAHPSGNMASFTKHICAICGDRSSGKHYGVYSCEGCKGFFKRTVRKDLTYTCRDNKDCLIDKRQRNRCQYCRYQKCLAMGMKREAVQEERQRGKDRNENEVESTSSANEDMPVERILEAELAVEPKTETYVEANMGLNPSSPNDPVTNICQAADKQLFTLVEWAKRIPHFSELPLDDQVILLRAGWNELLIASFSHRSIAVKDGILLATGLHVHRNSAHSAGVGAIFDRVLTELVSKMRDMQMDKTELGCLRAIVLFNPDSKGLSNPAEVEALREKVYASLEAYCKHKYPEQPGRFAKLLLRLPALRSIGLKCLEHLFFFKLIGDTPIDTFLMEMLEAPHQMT

Assay [2] has as its target human Retinoid X Receptor beta (RXRb), RXRB (gene 6257) (UniProt P28702). Nature of the assay: ATG_RXRb_TRANS: Attagene TRANS-FACTORIAL HepG2 Assay for human Retinoid X Receptor beta (RXRb) (AID 2283013; active means hit-call score of the fitted dose curve at least 0.9, where 1 is the maximum). The method in brief: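 Read-out: reporter mRNA induction via RT-PCR plus capillary electrophoresis fluorescence, analysed as signal increase relative to DMSO. Cells were human HepG2, transiently transfected with GAL4-UAS reporter constructs and chimeric receptor-Gal4 fusions, dosed for 24 h.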

Read-out in assay [3]: E-selectin (Homo sapiens) (UniProt P16581)
Description: BSK_3C_Eselectin: BioMAP Diversity Plus: 3C Assay for Eselectin Biomarker Activity (AID 2283015).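 On outcome: cell surface E-selectin protein quantified by ELISA 24 h after dosing.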 The settings on record: primary human endothelial cells (HUVEC); actives raise or lower the signal. The method in brief: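 Endpoint derived by bidirectional fitting against DMSO vehicle; signal is ELISA-detected E-selectin from primary HUVEC at 24 h post-dosing, with parallel SRB staining (0.1% SRB, 560 nm) flagging cytotoxicity.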

Read-out in assay [4]: Interleukin-1 alpha (IL1a), IL1A (gene 3552)
Nature of the assay: BSK_BE3C_IL1a: BioMAP Diversity Plus: BE3C Assay for Interleukin-1 alpha (IL1a) Biomarker Activity (AID 2283016). The settings on record: primary human bronchial epithelial cells; actives raise or lower the signal. The gist of the method: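 ELISA read-out of IL-1a from human lung bronchial epithelial primary cells, 24 h post-dose. Gain or loss of signal fitted relative to DMSO negative control.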

Read-out in assay [5]: Monocyte Chemoattractant Protein-1 (MCP1), CCL2 (gene 6347)
Nature of the assay: BSK_3C_MCP1: BioMAP Diversity Plus: 3C Assay for Monocyte Chemoattractant Protein-1 (MCP1) Biomarker Activity (AID 2283017). Conditions: primary human endothelial cells (HUVEC); actives raise or lower the signal. The gist of the method: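 Using human vascular primary endothelium, researchers measured MCP-1 by ELISA 24 h after treatment, with DMSO serving as negative control for bidirectional fitting.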

Read-out in assay [6]: Monocyte Chemoattractant Protein-1 (MCP1), CCL2 (gene 6347)
Nature of the assay: BSK_4H_MCP1: BioMAP Diversity Plus: 4H Assay for Monocyte Chemoattractant Protein-1 (MCP1) Biomarker Activity (AID 2283018). The settings on record: primary human endothelial cells (HUVEC); actives raise or lower the signal. The gist of the method: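 HUVEC primary cells, 24 h post-dose, MCP-1 by ELISA. Gain or loss of signal fitted bidirectionally vs DMSO baseline. Cytotoxicity: SRB stain (0.1% after 10% TCA fixation), read 560 nm, parallel cultures.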

Read-out in assay [7]: Human Leukocyte Antigen - DR isotype (HLADR), HLA-DRA (gene 3122)
Description: BSK_3C_HLADR: BioMAP Diversity Plus: 3C Assay for Human Leukocyte Antigen - DR isotype (HLADR) Biomarker Activity (AID 2283019).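 On outcome: ELISA of cell-surface HLA-DR on HUVEC 24 h after dosing.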 Conditions: primary human endothelial cells (HUVEC); actives raise or lower the signal. The gist of the method: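 Compound added to primary HUVEC cultures, 24 h incubation, then HLA-DR determined by ELISA; endpoint derived by bidirectional fitting relative to DMSO negative control.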

Read-out in assay [8]: Interleukin-8 (IL8), CXCL8 (gene 3576)
Description: BSK_3C_IL8: BioMAP Diversity Plus: 3C Assay for Interleukin-8 (IL8) Biomarker Activity (AID 2283020). The settings on record: primary human endothelial cells (HUVEC); actives raise or lower the signal. The method in brief: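 HUVEC, 3C stimulation; 24 h compound exposure; IL-8 read by ELISA; gain or loss of signal fitted relative to DMSO control.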

Read-out in assay [9]: Monokine induced gamma interferon (MIG), CXCL9 (gene 4283)
Description: BSK_3C_MIG: BioMAP Diversity Plus: 3C Assay for Monokine induced gamma interferon (MIG) Biomarker Activity (AID 2283021).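 On AC50: MIG protein level measured by immunoassay in the treated endothelial cultures.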 The settings on record: primary human endothelial cells (HUVEC); actives raise or lower the signal. The gist of the method:
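HUVEC, 3C system; 24 h chemical exposure; MIG by ELISA; bidirectional fit vs DMSO baseline.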

Assay [10] in a line: BSK_3C_SRB: Viability Assessment in the BioMAP Diversity Plus: 3C Assay (AID 2283023).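 Further: fitted both ways against DMSO so a hit may be signal rise or drop.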 The settings on record: primary human endothelial cells (HUVEC). The method in brief: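 Overt cytotoxicity is gauged in parallel confluent HUVEC cultures by SRB total-protein staining at the time of biomarker measurement, 24 h after dosing. Gain or loss of signal is fitted versus DMSO.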
Read-out in assay [11]: Matrix Metallopeptidase 1 (MMP1), MMP1 (gene 4312)
Description: BSK_BE3C_MMP1: BioMAP Diversity Plus: BE3C Assay for Matrix Metallopeptidase 1 (MMP1) Biomarker Activity (AID 2283024). The settings on record: primary human bronchial epithelial cells; actives raise or lower the signal. The method in brief:
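ELISA read-out of MMP1 in human lung bronchial epithelial primary cultures, 24 h post-dose; bidirectional curve fit vs DMSO baseline, gain or loss of signal scored.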

The nature of assay [12]: BSK_3C_Vis: BioMAP Diversity Plus: 3C Assay for Morphology Visualization (AID 2283025).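 Further: fitted both ways so gain or loss versus DMSO counts.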 Conditions: primary human endothelial cells (HUVEC). The gist of the method: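 HUVEC, 3C system; light microscopy of morphology at 24 h post-dose. Bidirectional fit vs DMSO baseline. Secondary readout, background-control function.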
Read-out in assay [13]: Pselectin, SELP (gene 6403)
Description: BSK_4H_Pselectin: BioMAP Diversity Plus: 4H Assay for Pselectin Biomarker Activity (AID 2283026). Conditions: primary human endothelial cells (HUVEC); actives raise or lower the signal. The method in brief:
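HUVEC, 24 h chemical exposure; P-selectin read by ELISA. Bidirectional curve fit vs DMSO baseline; gain or loss of signal scored.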

The nature of assay [14]: BSK_4H_SRB: Viability Assessment in the BioMAP Diversity Plus: 4H Assay (AID 2283027).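 Further: cells exposed to compound for 24 h before staining.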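 On AC50: curves fitted both ways versus DMSO so AC50 may be loss or gain.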 The settings on record: primary human endothelial cells (HUVEC). The method in brief: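 Cytotoxicity readout: sulforhodamine B (0.1%) staining of total protein after 10% TCA fixation, measured at 560 nm in human umbilical vein endothelium at 24 h. DMSO set the baseline; fitting was bidirectional.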

A short description of assay [15]: BSK_BE3C_SRB: Viability Assessment in the BioMAP Diversity Plus: BE3C Assay (AID 2283028).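 Further: measured 24 h after chemical dosing.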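 On AC50: fitted both ways so AC50 may mark signal gain or loss versus DMSO.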 Conditions: primary human bronchial epithelial cells. The method in brief:
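SRB total-protein staining (0.1%, after TCA fixation) of chemically dosed human bronchial epithelial primary cells at 24 h; DMSO serves as the negative control for bidirectional curve fitting.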

Read-out in assay [16]: Thrombomodulin, THBD (gene 7056)
Nature of the assay: BSK_3C_Thrombomodulin: BioMAP Diversity Plus: 3C Assay for Thrombomodulin Biomarker Activity (AID 2283029). The settings on record: primary human endothelial cells (HUVEC); actives raise or lower the signal. The method in brief: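 HUVEC, 3C conditions; compound 24 h; thrombomodulin by ELISA; bidirectional curve fit vs DMSO baseline; parallel SRB total-protein staining for cytotoxicity.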

Read-out in assay [17]: Urokinase-type plasminogen activator receptor (uPAR), PLAUR (gene 5329)
Description: BSK_4H_uPAR: BioMAP Diversity Plus: 4H Assay for Urokinase-type plasminogen activator receptor (uPAR) Biomarker Activity (AID 2283030). The settings on record: primary human endothelial cells (HUVEC); actives raise or lower the signal. The method in brief:
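Endpoint derived via bidirectional curve fitting against DMSO baseline; readout was ELISA detection of uPAR on umbilical vein endothelial cells at 24 h post-treatment, with SRB-stained parallel cultures assessing cytotoxicity.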

Read-out in assay [18]: Vascular endothelial growth factor receptor 2 (Homo sapiens) (UniProt P35968)
Description: BSK_4H_VEGFRII: BioMAP Diversity Plus: 4H Assay for Vascular endothelial growth factor receptor 2 (VEGFR2) Biomarker Activity (AID 2283031).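 On AC50: cell-surface VEGFR2 protein level quantified by ELISA.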 Conditions: primary human endothelial cells (HUVEC); actives raise or lower the signal. The method in brief: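 In this multiplexed HUVEC system, biomarker ELISA was performed after 24 h chemical exposure. Parallel SRB staining (TCA fixation, 560 nm) tracked cytotoxicity; DMSO served as baseline.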

The target of assay [19] is human Thyroid Receptor alpha (THRa1), THRA (gene 7067) (UniProt P10827). Nature of the assay: ATG_THRa1_TRANS: Attagene TRANS-FACTORIAL HepG2 Assay for human Thyroid Receptor alpha (THRa1) (AID 2283014; active means hit-call score of the fitted dose curve at least 0.9, where 1 is the maximum). The gist of the method:
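Measured here is mRNA from a GAL4-UAS reporter in transfected HepG2 cells carrying a Gal4-fused receptor, 24 h post-dose. DMSO served as negative control and baseline.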

The target of assay [20] is human Vitamin D Receptor (VDR), VDR (gene 7421) (UniProt P11473). Description: ATG_VDR_TRANS: Attagene TRANS-FACTORIAL HepG2 Assay for human Vitamin D Receptor (VDR) (AID 2283022; active means hit-call score of the fitted dose curve at least 0.9, where 1 is the maximum). The gist of the method:
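Multiplexed TRANS reporter in HepG2; 24 h treatment; reporter mRNA by RT-PCR plus capillary electrophoresis; upregulation scored relative to DMSO.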

“And” between values parts separate entries of the source, which are not always exact repeats. Equal entries are not always repeated. Results filed as inconclusive are left out. The source holds several records for some structures; these can differ, active in one and inactive in another. The source made the active and inactive calls. How the source made its calls, unless noted: active means hit-call score of the fitted dose curve at least 0.9, where 1 is the maximum; inactive means score below 0.9.

human Retinoid X Receptor beta (RXRb), RXRB (gene 6257), sequence (P28702 whole entry, looked up, the tested form may be a part): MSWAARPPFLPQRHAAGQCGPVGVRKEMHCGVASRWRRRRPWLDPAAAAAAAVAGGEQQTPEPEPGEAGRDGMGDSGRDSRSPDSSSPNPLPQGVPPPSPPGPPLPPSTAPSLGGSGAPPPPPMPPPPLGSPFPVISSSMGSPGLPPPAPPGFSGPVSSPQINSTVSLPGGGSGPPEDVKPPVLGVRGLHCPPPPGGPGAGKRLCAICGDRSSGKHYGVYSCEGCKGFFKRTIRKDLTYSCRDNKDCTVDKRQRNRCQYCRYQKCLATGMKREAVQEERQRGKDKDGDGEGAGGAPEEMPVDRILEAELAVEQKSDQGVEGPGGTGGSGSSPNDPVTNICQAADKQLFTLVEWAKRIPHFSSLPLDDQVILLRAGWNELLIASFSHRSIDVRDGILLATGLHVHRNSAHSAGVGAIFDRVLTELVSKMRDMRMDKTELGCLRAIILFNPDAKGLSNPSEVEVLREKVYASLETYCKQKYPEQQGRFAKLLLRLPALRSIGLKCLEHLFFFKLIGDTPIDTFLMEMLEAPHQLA
E-selectin (Homo sapiens), sequence (P16581 whole entry, looked up): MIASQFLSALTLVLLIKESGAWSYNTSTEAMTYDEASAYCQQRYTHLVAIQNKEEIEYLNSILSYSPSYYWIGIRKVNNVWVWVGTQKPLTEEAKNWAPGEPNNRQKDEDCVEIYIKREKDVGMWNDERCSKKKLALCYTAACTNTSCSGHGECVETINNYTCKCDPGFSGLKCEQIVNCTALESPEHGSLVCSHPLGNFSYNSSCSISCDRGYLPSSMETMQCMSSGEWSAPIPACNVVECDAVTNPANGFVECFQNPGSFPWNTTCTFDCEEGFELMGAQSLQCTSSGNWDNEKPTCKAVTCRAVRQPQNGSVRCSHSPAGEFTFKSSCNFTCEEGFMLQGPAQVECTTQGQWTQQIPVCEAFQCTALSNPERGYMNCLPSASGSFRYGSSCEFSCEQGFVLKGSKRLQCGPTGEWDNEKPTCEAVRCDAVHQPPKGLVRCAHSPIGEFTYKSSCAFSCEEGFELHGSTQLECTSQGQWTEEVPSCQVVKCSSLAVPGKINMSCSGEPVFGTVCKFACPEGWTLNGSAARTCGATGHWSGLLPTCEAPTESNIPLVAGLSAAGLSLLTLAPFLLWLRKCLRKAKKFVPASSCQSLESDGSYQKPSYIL
human Vitamin D Receptor (VDR), VDR (gene 7421), sequence (P11473 whole entry, looked up): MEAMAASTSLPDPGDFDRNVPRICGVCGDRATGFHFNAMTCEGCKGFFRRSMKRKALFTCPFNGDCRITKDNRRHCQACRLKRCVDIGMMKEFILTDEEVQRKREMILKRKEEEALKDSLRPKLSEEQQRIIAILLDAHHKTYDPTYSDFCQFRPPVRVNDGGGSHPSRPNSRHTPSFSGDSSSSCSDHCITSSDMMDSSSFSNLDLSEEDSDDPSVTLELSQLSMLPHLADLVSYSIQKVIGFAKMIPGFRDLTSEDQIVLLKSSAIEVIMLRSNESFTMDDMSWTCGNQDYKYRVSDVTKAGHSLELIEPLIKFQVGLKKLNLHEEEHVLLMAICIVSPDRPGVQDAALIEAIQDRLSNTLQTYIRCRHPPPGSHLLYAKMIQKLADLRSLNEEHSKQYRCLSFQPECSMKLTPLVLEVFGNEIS
human Thyroid Receptor alpha (THRa1), THRA (gene 7067), sequence (P10827 whole entry, looked up, the tested form may be a part): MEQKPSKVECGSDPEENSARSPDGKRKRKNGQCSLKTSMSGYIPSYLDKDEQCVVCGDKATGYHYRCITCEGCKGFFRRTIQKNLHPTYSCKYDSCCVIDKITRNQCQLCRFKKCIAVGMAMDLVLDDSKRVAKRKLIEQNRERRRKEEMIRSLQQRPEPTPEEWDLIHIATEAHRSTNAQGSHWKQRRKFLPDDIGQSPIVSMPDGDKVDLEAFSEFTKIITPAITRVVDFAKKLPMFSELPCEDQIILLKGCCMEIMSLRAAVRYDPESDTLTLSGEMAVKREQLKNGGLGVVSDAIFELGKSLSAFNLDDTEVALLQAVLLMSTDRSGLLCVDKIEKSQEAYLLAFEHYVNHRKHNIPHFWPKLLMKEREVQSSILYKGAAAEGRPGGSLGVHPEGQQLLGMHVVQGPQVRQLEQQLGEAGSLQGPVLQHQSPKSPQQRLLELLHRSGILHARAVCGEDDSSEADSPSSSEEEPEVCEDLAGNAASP

One may read the AC50 as the concentration at which the activity in the assay is half-maximal. On to `CCN(Cc1c(F)cccc1Cl)c1c([N+](=O)[O-])cc(C(F)(F)F)cc1[N+](=O)[O-]`, for which the call in assay [1], in assay [2], in assay [3], in [4], in assay [5] and in assay [8] was inactive. The outcome in assay [9], in [11], in assay [13], in assay [16], in assay [17] and in [18] was inactive. In addition, the AC50 in [6] is 11.3 µM (active); in [7], 5.69 µM (active); in [10] it was 11.8 µM (active); in assay [12], 13.7 µM (active); in assay [14], 12.6 µM (active); in assay [15], 8.78 µM (active).

Turning to `N#CSCSc1nc2ccccc2s1`, the compound was classed as inactive in [1], in [2], in assay [19], in assay [20], in [15] and in assay [16]. For the same compound, the AC50 in assay [2] was 13.3 µM (active); in assay [3], 7.25 µM (active) and 9.01 µM (active); in assay [4], 6.07 µM (active) and 10.3 µM (active); in assay [5], 5.23 µM (active) and 12.1 µM (active); in assay [6], 4.06 µM (active) and 12.2 µM (active); in assay [7], 2.3 µM (active) and 5.63 µM (active). The AC50 is 11 µM (active) and 11.9 µM (active) in [9]; 5.31 µM (active) and 5.24 µM (active) in assay [10]; 7.12 µM (active) and 11.3 µM (active) in assay [11]; 4.4 µM (active) and 4.82 µM (active) in assay [12]; 1.24 µM (active) and 5.49 µM (active) in assay [13]; 3.51 µM (active) and 10.6 µM (active) in assay [14]. The AC50 in assay [15] was 5.15 µM (active); in assay [16], 35.8 µM (active); in assay [17] it was 5.3 µM (active) and 6.65 µM (active); in assay [18], 5.06 µM (active) and 5.42 µM (active).

Take `CCCCOC(=O)C(C)Oc1ccc(Oc2ccc(C(F)(F)F)cn2)cc1` (stereo not given): the outcome in [1], in assay [2], in assay [19], in assay [3], in assay [4] and in [5] was inactive. Besides, the result in assay [6], in [7], in assay [8], in assay [9], in assay [20] and in [10] was inactive. Also, the outcome in [11], in [12], in [13], in assay [14], in assay [15] and in [16] was inactive. Moreover, the outcome in assay [17] and in [18] was inactive.
